The record followed here is the supplement of paper PMC3334620.

The full ranking holds about 33,000 sequences; the median of “E-score (-0.5 to 0.5)” is about -0.016, and the highest 2% start at about 0.3. This is one part of a sample in which the highest values are shown more often than they occur.

The experiment deals with T1, Yer184c (UniProt P39961).
T1 sequence: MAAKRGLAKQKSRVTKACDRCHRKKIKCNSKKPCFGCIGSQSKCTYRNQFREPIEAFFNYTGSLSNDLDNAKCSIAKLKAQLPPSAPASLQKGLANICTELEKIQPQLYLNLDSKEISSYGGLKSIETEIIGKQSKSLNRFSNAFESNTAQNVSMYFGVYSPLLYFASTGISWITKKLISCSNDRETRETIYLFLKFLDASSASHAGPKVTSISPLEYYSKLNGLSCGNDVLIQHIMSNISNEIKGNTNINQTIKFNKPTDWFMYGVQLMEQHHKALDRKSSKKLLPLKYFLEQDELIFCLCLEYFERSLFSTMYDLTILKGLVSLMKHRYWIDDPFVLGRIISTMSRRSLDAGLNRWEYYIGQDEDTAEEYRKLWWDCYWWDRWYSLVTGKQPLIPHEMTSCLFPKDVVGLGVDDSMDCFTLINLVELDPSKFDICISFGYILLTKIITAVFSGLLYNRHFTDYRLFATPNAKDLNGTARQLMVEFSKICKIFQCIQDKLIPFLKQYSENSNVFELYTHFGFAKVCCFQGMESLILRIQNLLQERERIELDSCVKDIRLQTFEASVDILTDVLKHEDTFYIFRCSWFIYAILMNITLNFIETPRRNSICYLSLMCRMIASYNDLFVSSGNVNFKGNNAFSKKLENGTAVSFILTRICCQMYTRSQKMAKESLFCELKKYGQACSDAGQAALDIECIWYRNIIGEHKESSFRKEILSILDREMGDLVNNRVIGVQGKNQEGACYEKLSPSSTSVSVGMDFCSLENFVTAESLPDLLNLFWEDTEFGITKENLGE
In words: PBM E-score (8-mer binding enrichment) (E-score (-0.5 to 0.5)); higher = stronger / more preferred TF binding. Conditions: protein concentration: 100 nM; construct: GST-full length. As to the method: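 Universal 'all 10-mer' protein binding microarrays (Agilent AMADID 015681) probed with GST-tagged S. cerevisiae TFs (full-length or DBD) made by in vitro transcription/translation (PURExpress), about 100-200 nM. Bound TF was detected with fluorescent anti-GST. Each ungapped 8-mer (which stands for itself and its reverse complement) is scored by the PBM enrichment score (E-score), a modified Wilcoxon-Mann-Whitney statistic from -0.5 to +0.5, computed with the Universal PBM Analysis Suite. Scale: above 0.35 generally sequence-specific binding.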
Take GCGCCAAA: the “PBM E-score” value came to -0.00708.
Then CGTTCGGC, with 0.27; and CTCCGGAG, with 0.416; and CCGAATGA, with 0.321.
For CGGAACAA, the “PBM E-score” value was 0.39.
Under ATGCCGAA stands 0.408.
Then CCCCGAGA, with -0.123; and AGTTCCTG, with -0.18.
On to ATTCCGTC, for which the “PBM E-score” value is 0.149.
Turning to CTTCGGAA, the “PBM E-score” value was found to be 0.394.
Under ATACCCGA stands 0.111; under CCGGCGTA, 0.313.
Regarding CCAGCCTA, the “PBM E-score” value came to -0.206.
Then ATTTCTCG, with 0.308; and ACATTAAA, with 0.0822.
Under ACGGTTGC stands -0.129; under ATGCCGTC, 0.0209.
On to CGCCGATC, for which the “PBM E-score” value was 0.129.
Then CGGTTAAG, with 0.269.
Then CCGAGCAG, with 0.17.
Under ATCTTTTC stands 0.0824.
With CCACCGGG, the “PBM E-score” value was -0.00255.
Under CATGCCAG stands -0.161; under CACCCGGC, 0.15; under ATCCGGTC, 0.214.
Then ATCAAGCG, with 0.0135; and AGGGGCTC, with -0.341.
Under AGCGGAAC stands 0.194.
As for AGGCATGG, the “PBM E-score” value is -0.0826.
Then CTTCCGGC, with 0.343; and GCGAAATA, with 0.206; and CATCGGCA, with 0.211.
Under ACGCCGAG stands 0.328; under GGGAATAC, 0.0278.
Under CGCATTAG stands -0.101; under ACACTGGA, 0.0234.
For CGGCCTTC, the “PBM E-score” value worked out at 0.33.
Then GACCAAAA, with 0.309; and TGGCTAAA, with 0.0133.
Under ATGTAGAA stands -0.0706; under AAATTCCC, -0.0964; under AGAAAACC, 0.0683.
For the sequence AACGAACT, the “PBM E-score” value was 0.0561.
For the sequence CGGGCTAC, the “PBM E-score” value is 0.00991.
Then ATCCGGAA, with 0.418.
Then ATCCGAGC, with 0.219; and AACCGGAT, with 0.366; and ATTTTAAC, with 0.028.
Then ACCCTCCC, with 0.0834; and CTGCCGTC, with -0.066.
GACAAGAA: the “PBM E-score” value is 0.151.
Then AAGCGCCT, with -0.14; and TCCGAGAA, with 0.324.
For ATGCCGTA, the “PBM E-score” value came to 0.196.
Under GGCGGAAC stands 0.199; under GTCGCCGA, 0.219.
TGGGAAAA: the “PBM E-score” value is -0.0424.
For ACCAAAGC, the “PBM E-score” value was 0.0124.
Turning to GGATATTA, the “PBM E-score” value was 0.132.
Then GCCGGTGA, with 0.235; and AATTTTCG, with 0.092.
Under ATTATGGC stands 0.0693; under CGGAAACC, 0.188; under AATTGACA, 0.0558.
Under AGGCTTCA stands -0.108; under GGCCGACC, 0.028; under ACCCGAAA, 0.169.
With CACCAGAC, the “PBM E-score” value is -0.00896.
In the case of CGGGTTCC, the “PBM E-score” value was found to be 0.246.
Then TACGCCGA, with 0.237.
Then CGGAAGCA, with 0.332.
Under GATGGATA stands 0.0331; under TCGGCTAA, 0.313.
Take GATTCGGA: the “PBM E-score” value came to 0.329.
Under CTGGATTC stands 0.00297.
Then CGTAAGTC, with -0.00193; and GGATTCCC, with -0.173.
As to CATGCCGA, the “PBM E-score” value came to 0.336.
Under TTCCGAAA stands 0.37.
Under CCGGATAA stands 0.4.
Under GACGGCAA stands 0.148; under GATTGATA, 0.0572; under ATAAGATC, -0.0275.
As to TCCGGCGA, the “PBM E-score” value came to 0.38.
On to CACCCGGA, for which the “PBM E-score” value amounted to 0.237.
Then ATTATCCA, with 0.0655.
